Test [1] concerns PRMT1 (protein arginine N-methyltransferase 1). The test is described as follows: PRMT1 binders on small-molecule microarrays, primary screen, biochemical, small-molecule microarray, 635 nm fluorescence (AID 1088).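 Further: binding of Prmt1 protein to compounds spotted on small-molecule microarray slides.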 The note with it: small-molecule microarray binding, higher = more signal.
Test [2] can be described thus: yeast growth modulation, basal conditions, primary screen, YJM789 clinical isolate, OD600, 24 h (AID 1089).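 Further: growth of clinical yeast isolate S. cerevisiae YJM 789 seeded 1000 cells per well; test concentration not given here.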 The note with it: S. cerevisiae YJM789 growth, higher = more signal, called active from +8 up or from −8 down.
Test [3] in a line: fission yeast growth modulation, primary screen, strain 972, OD600, 24 h, no modulator (AID 1090).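 Further: basal condition with compound alone and no growth modifier present; test concentration not given here.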 The note with it: S. pombe 972 growth, higher = more signal, called active from +8 up or from −8 down.
The nature of test [4]: S. cerevisiae growth modulation with rapamycin, primary screen, strain BY4716, OD600, 96 h (AID 1091). Further: test concentration not given here. To be noted: higher = more signal, called active from +8 up or from −8 down.
The target in test [5] is Torsin-1A-interacting protein 2 (Homo sapiens) (UniProt Q8NFQ8). The test is described as follows: LULL1 binders on small-molecule microarray, primary screen, cell lysate, human LULL1 lysate, 635/667 nm fluorescence (AID 1092).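 Further: probe is lysate of COS7 cells overexpressing human LULL1; score merges per-feature 667 nm fluorescence with signal-to-noise.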 To be noted: hLULL1 lysate binding, 635 nm fluorescence, higher = more signal.
Test [6] is described as follows: E. coli growth modulation, two-sided OD650, primary screen, E. coli filamentation project, strain DRC41, 24 h (AID 1093).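 Further: MC1000 strain lacking acrAB efflux and sulA so SOS filamentation is blocked; test concentration not given here.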 The note with it: OD650, 24 h, higher = more signal, called active from +8 up or from −8 down.
Test [7] in a line: small-molecule microarray binders of probe aLefty2, primary screen, biochemical, biotinylated probe, 635/667 nm fluorescence (AID 1094).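 Further: score merges spot fluorescence near 667 nm with spot signal-to-noise ratio.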 The note with it: higher = more signal.
In test [8] the test system is Noggin (protein binding on small-molecule microarray). The test is described as follows: Noggin binders on small-molecule microarray, primary screen, biochemical, 635/667 nm fluorescence (AID 1095).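 Further: score merges 667 nm feature fluorescence with signal to noise over triplicate slides.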 The note with it: 635 nm fluorescence, higher = more signal.
Test [9] has as its target Neurogenic locus notch homolog protein 3 (Homo sapiens) (UniProt Q9UM47). The test is described as follows: NOTCH3 binders on small-molecule microarray, primary screen, biochemical, 635/667 nm fluorescence (AID 1096). To be noted: NOTCH3 binding, 635 nm fluorescence, higher = more signal.
Test [10] in a line: small-molecule microarray binders of probe aEGFR, primary screen, biochemical, biotinylated probe, 635/667 nm fluorescence (AID 1097).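 Further: probe is a biotinylated anti-EGFR antibody binding compounds printed on slides; score combines fluorescence near 667 nm and signal to noise of each spot.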 To be noted: higher = more signal.
Test [11] has as its system Plasmodium falciparum Sir2 (PF13_0152, Sir2A). The test is described as follows: pfSir2 binders on small-molecule microarrays, primary screen, biochemical, small-molecule microarray, 635 nm fluorescence (AID 1098).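 Further: score merges spot fluorescence intensity with its signal-to-noise ratio.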 The note with it: small-molecule microarray binding, fluorescence 635 nm; higher = more signal.
Test [12] in a line: small-molecule microarray binders of probe aDKK1, primary screen, biochemical, biotinylated probe, 635/667 nm fluorescence (AID 1099).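 Further: score merges 667nm spot fluorescence with signal to noise across triplicate slides; reference of the scale not given here.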 To be noted: higher = more signal.
A short description of test [13]: small-molecule microarray binders of probe aCHRDL2, primary screen, biochemical, biotinylated probe, 635/667 nm fluorescence (AID 1100). To be noted: higher = more signal.
Test [14] is described as follows: splicing luciferase reporter signal modulators, primary screen, spliceosome inhibition project, cell-based, HEK293, splice +/- reporter (AID 1101).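 Further: HEK293 cells carrying a splicing-competent luciferase reporter gene; test concentration not given here.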 To be noted: luminescence, 24 h, higher = more signal, called active from +8 up or from −8 down.
Test [15] has as its target Fibroblast growth factor 10 (Homo sapiens) (UniProt O15520). The test is described as follows: FGF10 binders on small-molecule microarrays, primary screen, biochemical, small-molecule microarray, 635 nm fluorescence (AID 1102). To be noted: FGF10 binding, fluorescence 635 nm, higher = more signal.
In test [16] the test system is glycogen synthase kinase-3 (GSK3A per assay name; protocol says GSK3B). The test is described as follows: GSK3 binders on small-molecule microarrays, primary screen, biochemical, small-molecule microarray, 635 nm fluorescence, GSK3A (AID 1103). Further: the record names both GSK3A and GSK3B. The note with it: small-molecule microarray binding, fluorescence 635 nm; higher = more signal.
Test [17] deals with Epidermal growth factor receptor (Homo sapiens) (UniProt P00533). The test is described as follows: EGFR binders on small-molecule microarrays, primary screen, biochemical, small-molecule microarray, 635 nm fluorescence (AID 1104).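 Further: score merges 667 nm emission intensity with spot signal to noise over triplicate slides.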 To be noted: EGFR binding, higher = more signal.
Test [18] addresses Follistatin-related protein 3 (Homo sapiens) (UniProt O95633). The test is described as follows: FSTL3 binders on small-molecule microarrays, primary screen, biochemical, small-molecule microarray, 635 nm fluorescence (AID 1105).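 Further: score merges emission near 667 nm and signal to noise per printed spot across three slides.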 To be noted: FSTL3 binding, higher = more signal.
In test [19] the target is Dickkopf-related protein 1 (Homo sapiens) (UniProt O94907). The test is described as follows: DKK1 binders on small-molecule microarrays, primary screen, biochemical, small-molecule microarray, 635 nm fluorescence scan (AID 1106).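 Further: score merges emission near 667 nm with signal to noise over three replicate slides.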 The note with it: DKK1 binding, higher = more signal.
The test system of test [20] is Inhibin beta A chain (activin A). The test is described as follows: INHBA (activin A) binders on microarrays, primary screen, biochemical, small-molecule microarray, 635 nm fluorescence scan (AID 1107).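 Further: mouse activin A protein probed at 4.33 µg/mL on printed slides; score merges bound-protein fluorescence near 667 nm with spot signal-to-noise.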 To be noted: small-molecule microarray binding, higher = more signal.

Active and inactive are the calls of the source.

Fibroblast growth factor 10 (Homo sapiens), sequence (O15520 whole entry, looked up): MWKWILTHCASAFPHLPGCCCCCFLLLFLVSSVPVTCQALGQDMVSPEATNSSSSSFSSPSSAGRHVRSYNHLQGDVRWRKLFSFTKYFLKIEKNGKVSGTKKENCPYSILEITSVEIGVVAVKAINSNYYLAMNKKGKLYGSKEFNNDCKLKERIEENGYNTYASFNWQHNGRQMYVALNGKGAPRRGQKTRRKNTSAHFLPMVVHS
Neurogenic locus notch homolog protein 3 (Homo sapiens), sequence (Q9UM47 whole entry, looked up): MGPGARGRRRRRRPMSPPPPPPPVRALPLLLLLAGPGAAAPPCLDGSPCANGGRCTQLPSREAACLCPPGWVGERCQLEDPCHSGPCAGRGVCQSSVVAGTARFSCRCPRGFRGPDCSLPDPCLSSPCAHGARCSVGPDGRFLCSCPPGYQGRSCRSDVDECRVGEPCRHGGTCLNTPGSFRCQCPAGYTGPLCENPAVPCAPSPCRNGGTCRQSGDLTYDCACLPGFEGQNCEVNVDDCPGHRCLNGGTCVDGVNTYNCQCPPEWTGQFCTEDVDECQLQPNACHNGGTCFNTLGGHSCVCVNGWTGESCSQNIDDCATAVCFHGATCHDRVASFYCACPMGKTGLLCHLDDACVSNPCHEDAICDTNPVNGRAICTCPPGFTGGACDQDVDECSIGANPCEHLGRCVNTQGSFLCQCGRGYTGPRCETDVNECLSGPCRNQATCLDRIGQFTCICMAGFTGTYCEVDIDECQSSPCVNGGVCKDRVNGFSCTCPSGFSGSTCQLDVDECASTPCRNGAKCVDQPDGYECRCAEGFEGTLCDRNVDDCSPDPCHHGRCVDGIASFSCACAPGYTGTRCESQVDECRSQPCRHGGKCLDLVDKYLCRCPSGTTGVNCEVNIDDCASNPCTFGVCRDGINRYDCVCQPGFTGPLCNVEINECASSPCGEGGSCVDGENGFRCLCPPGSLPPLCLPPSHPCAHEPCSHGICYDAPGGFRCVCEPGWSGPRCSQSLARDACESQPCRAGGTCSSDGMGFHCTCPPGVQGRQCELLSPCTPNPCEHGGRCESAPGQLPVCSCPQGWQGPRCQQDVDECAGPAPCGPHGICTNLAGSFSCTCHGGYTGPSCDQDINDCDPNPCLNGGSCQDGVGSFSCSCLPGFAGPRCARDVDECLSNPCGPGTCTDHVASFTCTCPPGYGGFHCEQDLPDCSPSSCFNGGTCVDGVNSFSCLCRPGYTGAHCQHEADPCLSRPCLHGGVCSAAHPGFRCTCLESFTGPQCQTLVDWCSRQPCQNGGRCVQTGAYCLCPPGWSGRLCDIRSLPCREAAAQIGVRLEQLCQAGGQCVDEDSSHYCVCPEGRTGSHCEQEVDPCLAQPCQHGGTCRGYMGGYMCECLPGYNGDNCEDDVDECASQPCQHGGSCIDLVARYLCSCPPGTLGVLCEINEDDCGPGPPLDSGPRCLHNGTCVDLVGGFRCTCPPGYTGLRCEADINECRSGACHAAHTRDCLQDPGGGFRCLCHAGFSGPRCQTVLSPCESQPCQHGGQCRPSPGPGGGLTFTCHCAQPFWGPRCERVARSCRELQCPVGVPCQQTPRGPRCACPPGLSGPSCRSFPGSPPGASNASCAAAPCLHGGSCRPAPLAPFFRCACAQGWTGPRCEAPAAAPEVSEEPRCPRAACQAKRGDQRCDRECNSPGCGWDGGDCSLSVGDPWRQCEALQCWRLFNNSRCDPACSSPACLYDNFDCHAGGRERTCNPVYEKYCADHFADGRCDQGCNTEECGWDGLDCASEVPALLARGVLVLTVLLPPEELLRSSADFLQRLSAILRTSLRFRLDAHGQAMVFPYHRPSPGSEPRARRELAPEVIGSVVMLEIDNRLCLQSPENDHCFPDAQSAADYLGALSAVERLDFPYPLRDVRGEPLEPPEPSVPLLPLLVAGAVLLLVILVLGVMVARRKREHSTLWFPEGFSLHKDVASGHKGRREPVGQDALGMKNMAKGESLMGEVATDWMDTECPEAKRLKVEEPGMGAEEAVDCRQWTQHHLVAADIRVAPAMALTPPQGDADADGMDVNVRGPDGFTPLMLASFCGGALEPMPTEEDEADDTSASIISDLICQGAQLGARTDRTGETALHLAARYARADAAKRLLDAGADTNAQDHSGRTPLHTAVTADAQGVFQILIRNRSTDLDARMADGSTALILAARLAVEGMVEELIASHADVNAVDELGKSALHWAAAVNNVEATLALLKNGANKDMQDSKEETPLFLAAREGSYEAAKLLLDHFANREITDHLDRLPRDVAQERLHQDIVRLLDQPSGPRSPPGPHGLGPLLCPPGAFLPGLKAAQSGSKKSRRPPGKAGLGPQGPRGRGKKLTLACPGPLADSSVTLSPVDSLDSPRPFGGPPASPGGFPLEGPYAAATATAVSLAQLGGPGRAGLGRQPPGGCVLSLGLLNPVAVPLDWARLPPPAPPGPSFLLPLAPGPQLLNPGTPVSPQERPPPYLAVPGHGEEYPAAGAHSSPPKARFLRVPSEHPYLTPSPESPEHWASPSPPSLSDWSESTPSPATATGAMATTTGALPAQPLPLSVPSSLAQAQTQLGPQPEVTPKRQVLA
Dickkopf-related protein 1 (Homo sapiens), sequence (O94907 whole entry, looked up): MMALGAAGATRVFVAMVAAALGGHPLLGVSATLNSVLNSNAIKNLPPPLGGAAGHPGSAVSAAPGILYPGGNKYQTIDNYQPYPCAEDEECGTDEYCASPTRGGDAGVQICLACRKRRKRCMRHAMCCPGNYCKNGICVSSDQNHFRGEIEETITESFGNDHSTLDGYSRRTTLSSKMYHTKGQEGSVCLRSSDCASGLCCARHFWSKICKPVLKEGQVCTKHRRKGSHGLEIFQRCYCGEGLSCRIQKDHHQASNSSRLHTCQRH
Epidermal growth factor receptor (Homo sapiens), sequence (P00533 whole entry, looked up): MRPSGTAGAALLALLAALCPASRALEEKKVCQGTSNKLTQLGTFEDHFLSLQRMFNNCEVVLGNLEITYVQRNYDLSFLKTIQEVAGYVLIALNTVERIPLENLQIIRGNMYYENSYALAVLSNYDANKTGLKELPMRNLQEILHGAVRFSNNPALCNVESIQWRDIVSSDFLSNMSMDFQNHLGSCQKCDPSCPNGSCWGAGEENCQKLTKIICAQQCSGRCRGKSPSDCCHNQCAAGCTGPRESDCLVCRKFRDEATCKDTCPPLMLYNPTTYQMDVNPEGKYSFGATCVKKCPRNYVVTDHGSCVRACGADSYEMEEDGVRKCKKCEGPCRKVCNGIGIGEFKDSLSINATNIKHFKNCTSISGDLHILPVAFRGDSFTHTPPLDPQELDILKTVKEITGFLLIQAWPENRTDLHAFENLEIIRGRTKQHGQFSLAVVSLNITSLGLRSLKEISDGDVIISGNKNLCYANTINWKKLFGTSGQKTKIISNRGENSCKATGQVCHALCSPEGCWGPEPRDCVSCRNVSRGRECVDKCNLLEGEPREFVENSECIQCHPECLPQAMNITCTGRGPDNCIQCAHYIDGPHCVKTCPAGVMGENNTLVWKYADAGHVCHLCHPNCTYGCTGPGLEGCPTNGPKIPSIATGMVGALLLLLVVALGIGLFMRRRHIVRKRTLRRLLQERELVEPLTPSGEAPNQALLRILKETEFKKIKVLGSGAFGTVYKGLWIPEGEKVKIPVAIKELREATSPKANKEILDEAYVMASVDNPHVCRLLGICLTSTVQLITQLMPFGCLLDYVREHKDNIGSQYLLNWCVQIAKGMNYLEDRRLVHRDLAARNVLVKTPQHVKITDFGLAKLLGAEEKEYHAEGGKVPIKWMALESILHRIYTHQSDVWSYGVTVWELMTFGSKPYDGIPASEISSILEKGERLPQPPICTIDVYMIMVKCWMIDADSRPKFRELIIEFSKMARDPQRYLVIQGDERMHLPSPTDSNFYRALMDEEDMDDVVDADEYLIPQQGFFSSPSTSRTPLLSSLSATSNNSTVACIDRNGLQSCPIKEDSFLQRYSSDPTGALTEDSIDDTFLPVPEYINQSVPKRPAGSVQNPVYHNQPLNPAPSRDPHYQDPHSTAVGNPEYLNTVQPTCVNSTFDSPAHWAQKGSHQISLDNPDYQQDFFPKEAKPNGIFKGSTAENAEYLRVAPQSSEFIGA
Follistatin-related protein 3 (Homo sapiens), sequence (O95633 whole entry, looked up): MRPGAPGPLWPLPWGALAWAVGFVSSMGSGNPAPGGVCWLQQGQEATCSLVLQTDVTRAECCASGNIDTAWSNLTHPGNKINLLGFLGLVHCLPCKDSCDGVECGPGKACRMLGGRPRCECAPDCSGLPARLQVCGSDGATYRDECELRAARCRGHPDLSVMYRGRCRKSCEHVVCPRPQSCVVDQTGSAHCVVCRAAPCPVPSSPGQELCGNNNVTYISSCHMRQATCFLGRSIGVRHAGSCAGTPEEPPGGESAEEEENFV
Torsin-1A-interacting protein 2 (Homo sapiens), sequence (Q8NFQ8 whole entry, looked up): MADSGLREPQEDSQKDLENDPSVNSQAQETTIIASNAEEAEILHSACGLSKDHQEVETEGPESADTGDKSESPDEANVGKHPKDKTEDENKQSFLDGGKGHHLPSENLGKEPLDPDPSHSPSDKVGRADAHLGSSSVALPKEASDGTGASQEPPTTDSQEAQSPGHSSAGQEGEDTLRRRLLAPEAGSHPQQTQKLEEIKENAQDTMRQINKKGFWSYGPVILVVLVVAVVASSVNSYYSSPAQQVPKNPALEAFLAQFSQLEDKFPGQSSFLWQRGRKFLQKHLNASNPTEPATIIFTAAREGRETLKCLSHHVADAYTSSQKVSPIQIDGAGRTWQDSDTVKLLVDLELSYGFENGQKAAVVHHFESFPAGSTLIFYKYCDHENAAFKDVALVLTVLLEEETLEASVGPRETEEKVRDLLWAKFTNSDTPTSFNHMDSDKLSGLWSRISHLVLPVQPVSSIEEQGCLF

`COC(=O)[C@@]1(Cc2ccc(OC)cc2)[C@H]2c3cc(C(=O)N(C)C)n(Cc4ccccc4)c3C[C@H]2CN1C(=O)c1ccccc1`: the composite z-score in test [1] was -0.0018; in test [5], 1.84; in [7], 0.0241; in test [8], 0.337; in [9], 0.0263; in test [10] it was -0.254. Besides, the composite z-score is 0.656 in test [11]; 0.268 in test [12]; -0.332 in test [13]; 0.0697 in test [15]; 0.0849 in test [16]; -0.342 in test [17]. Further, the composite z-score in [18] was -0.0447; in test [19], -0.128; in test [20], 0.825. Moreover, the z-score in test [2] is 0.0364 (inactive); in [3], -0.55 (inactive); in [4] it was -1.42 (inactive); in test [6] it was -0.869 (inactive); in [14] it was -2.28 (inactive).
Turning to `COc1ccc(NC(=O)O[C@H]2[C@H](OC(=O)Nc3ccc4c(c3)OCO4)[C@@H](OC(=O)Nc3ccc4c(c3)OCO4)[C@@H](OC)O[C@@H]2CO)cc1`, the composite z-score in test [1] was 1.56; in test [5], 3.66; in test [7], -0.0396; in test [8] it was 0.89; in [9] it was 1.08; in test [10] it was -0.0953. The composite z-score in test [11] worked out at 1.61; in [12] it was 0.0898; in [13], 0.0398; in [15], 1.11; in test [16], 1.29; in [17], 0.0699. Also, the composite z-score was found to be 0.516 in test [18], 0.0542 in test [19] and 0.774 in test [20]. Besides, the z-score was 1.5 (inactive) in test [2]; 1.61 (inactive) in [3]; -0.31 (inactive) in [4]; 1.93 (inactive) in [6]; 1.27 (inactive) in [14].
Take `CC(C)C[C@@H]1NC(=O)[C@H]2C[C@@H](C(=O)NCCCCCC[N+](C)(C)C)[C@@H](c3cccc(OCCO)c3)N2C1=O`: the composite z-score is 1.13 in [1]; 2.49 in [5]; -0.166 in test [7]; 1.47 in test [8]; 1.07 in test [9]; 0.038 in [10]. For the same compound, the composite z-score is 1.14 in test [11]; -0.231 in [12]; -0.0365 in test [13]; 0.293 in test [15]; 0.661 in test [16]; 0.109 in test [17]. Moreover, the values for the composite z-score in test [18], in test [19] and in [20] were 0.504, 0.438 and 0.682, respectively. For the same compound, the z-score was -1.15 (inactive) in test [2]; -0.455 (inactive) in test [3]; -0.794 (inactive) in test [4]; 0.319 (inactive) in test [6]; -0.713 (inactive) in test [14].
Consider `CC(C)C(=C=CC[C@H](O)c1ccc(OCCO)cc1)C[C@H](O)c1cc(Cl)cc(Cl)c1O`, for which the composite z-score was 1.4 in test [1]; 1.78 in test [5]; 0.0511 in [7]; 1.41 in test [8]; 1.04 in test [9]; -0.008 in test [10]. In addition, the composite z-score in test [11] is 0.631; in test [12], -0.0017; in test [13], -0.249; in [15], 0.893; in [16], 0.741; in test [17], 0.122. Besides, the composite z-score is 0.699 in [18], -0.0061 in test [19] and 0.707 in [20]. Further, the z-score was 0.297 (inactive) in test [2]; -3.66 (inactive) in test [3]; -0.558 (inactive) in [4]; 0.192 (inactive) in test [6]; -0.492 (inactive) in test [14].
As to `COc1ccc(C#Cc2ccc3c(c2)[C@]2(C(=O)N3)[C@H](C(=O)N3CCc4cc(OC)c(OC)cc4C3)[C@H]3C(=O)O[C@H](c4ccccc4)[C@H](c4ccccc4)N3[C@@H]2c2ccc(O)cc2)cc1`, the composite z-score is 1.57 in test [1]; 2.28 in test [5]; -0.143 in test [7]; 0.875 in test [8]; 1.01 in [9]; -0.0142 in test [10]. In addition, the composite z-score in test [11] is 0.822; in [12], -0.29; in test [13], -0.178; in test [15], 0.851; in [16], 1.29; in test [17], 0.537. The results for the composite z-score in [18], in [19] and in test [20] were 0.957, 0.513 and -0.214, respectively. Besides, the z-score is 1.36 (inactive) in test [2]; 1.14 (inactive) in test [3]; 1.91 (inactive) in [4]; -0.384 (inactive) in [6]; -0.00287 (inactive) in test [14].

(Values after PubChem BioAssay.)
